# Screening data: PubChem, several laboratories
# NLRP3 yeast inh = inhibitors of NALP3 inflammasome in yeast | Yeast reconstituted NLRP3/ASC/caspase-1, beta-gal luminescence, 24 h | inhibition, % at 10 µM | 330,000 tested, 0.39% active;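 active = inhibition of 50% or more; inactive = inhibition below 50%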;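 note: plate controls were induced DMSO wells for no effect and uninduced yeast grown without galactose for full effect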
# TIM10 inh = TIM10 yeast growth inhibition. 330,000 tested, 1.4% active. S. cerevisiae TIM10 strain growth, BacTiter-Glo luminescence, 24 h. inhibition, % at 10 µM. AID 463195;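 active = inhibition of 40% or more at the single tested concentration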;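 note: wild-type TIM10 isogenic control strain grown at permissive 25 °C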
# SKKanGAS inh = inhibitors of SKKanGAS S. pyogenes growth in kanamycin (SK-promoter or general growth effect); 300,000 tested, 1.3% active; inhibition, % at 7.5 µM; BacTiter-Glo, 6 h;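 active = mean replicate score, as percent of positive control median, at least 50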;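 note: strain carries kanamycin resistance gene driven by streptokinase promoter and grows in 40 µg/ml kanamycin; loss of luminescence reflects streptokinase promoter inhibition or plain growth inhibition; 0% = median of DMSO wells and 100% = positive control at its reference dose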
# tim10-1 inh = inhibits growth of tim10-1 mutant yeast; AID 463190; S. cerevisiae tim10-1 ts strain growth, BacTiter-Glo, 24 h; inhibition, % at 20 µM; 330,000 tested, 2.2% active;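 active = inhibition of at least 40%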;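 note: mutant grown at 25 °C; 0% = DMSO wells with yeast and 100% = wells holding no yeast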
# tim23-1 inh = tim23-1 yeast growth inhibition | inhibition, % at 20 µM | S. cerevisiae tim23-1 growth, BacTiter-Glo luminescence, 24 h | 330,000 tested, 1.3% active;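 active = growth inhibition of the mutant yeast at or above 50%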;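 note: temperature-sensitive mutant grown at 25 °C; plate controls were DMSO-treated mutant yeast for no effect and medium wells lacking yeast for full effect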
# PfHsp90 set2 = inhibits growth of yeast expressing Plasmodium falciparum Hsp90; S. cerevisiae expressing PfHsp90, BacTiter-Glo ATP, 48 h; yeast lacking PDR1 and PDR3 efflux regulators; AID 504621; 310,000 tested, 0.32% active; inhibition, % at 9.4 µM;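 active = every replicate shows inhibition above about 80%, whatever the replicate mean, limit read from the data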;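 note: 0% = DMSO neutral controls and 100% = 20 µM radicicol positive controls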
# tim10 confirm = TIM10 yeast growth inhibition, confirmed. inhibition, % at 10 µM. 4,600 tested, 63% active. S. cerevisiae tim10 strain growth, BacTiter-Glo luminescence, 24 h. shares compounds with TIM10 inh;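 active = inhibition of yeast growth at or above a set limit in either of two replicates at 10 µM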;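 note: this counterscreen used the strain with wild-type TIM10; 0% = yeast with DMSO and 100% = medium wells lacking yeast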
# tim23-1 conf = tim23-1 yeast growth inhibition, confirmed; shares compounds with tim23-1 inh; S. cerevisiae tim23-1 growth, BacTiter-Glo luminescence, 24 h; inhibition, % at 20 µM; 4,400 tested, 83% active;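 active = inhibition above about 39% in either of two replicate wells at 20 µM, limit read from the data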;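 note: temperature-sensitive tim23-1 mutant grown at 25 °C; 0% = DMSO wells with yeast and 100% = medium wells without yeast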
# Numbers without * were called inactive; nt = no result given. Only some compounds are listed: those with a hit (about 4.6% of all), similar ones and a draw of the others.
SMILES,NLRP3 yeast inh,TIM10 inh,SKKanGAS inh,tim10-1 inh,tim23-1 inh,PfHsp90 set2,tim10 confirm,tim23-1 conf
CC1CCCCC1NC(=O)CCN1C(=O)C2C3C=CC(C3)C2C1=O (stereo not given),-5,-4,3,11,9,19,nt,nt
CCN(CC(=O)NCc1ccc(Cl)cc1)C(=O)COc1cccc(C(F)(F)F)c1,20,-5,-4,-7,-6,9,nt,nt
O=C(NNS(=O)(=O)c1ccc(F)cc1)c1cc2ccccc2cc1O,14,5,0,-2,13,-12,nt,nt
O=C(CN1CCCCC1)Nc1ccc(S(=O)(=O)c2ccc(NC(=O)CN3CCCCC3)cc2)cc1,nt,nt,nt,nt,nt,20,nt,nt
Nc1ccc(-c2nc3c(ccc4ccccc43)[nH]2)cc1,23,66*,14,5,58*,23,66*,52*
Cc1ccc(C(C)C)c(OCC(=O)NNC(=O)Cc2ccc(S(=O)(=O)N3CCOCC3)s2)c1,6,-1,nt,1,5,-7,nt,nt
COc1cc2c(cc1OC)C(C)=NCC2,-3,1,3,12,8,-5,nt,nt
COc1cc(CCc2ccccc2)c(C(=O)O)c(O)c1C/C=C(/C)CCC=C(C)C,nt,15,nt,28,75*,-8,nt,20
O=C(Nc1cccc2ccccc12)N1CCN(c2ccccc2)CC1,23,-11,nt,-15,3,5,nt,nt
Cc1cc(N=NC(=O)c2ccccc2)ccc1O,14,2,nt,5,3,-23,nt,nt
Cc1ccc(NC(=O)c2cc(C)n(-c3ccccc3)c2C)cc1,24,50*,-1,34,52*,8,-22,58*
O=C(Nc1cccc(-c2cc3ccccc3oc2=O)c1)c1ccc(Br)o1,26,43*,9,39,56*,5,47*,62*
CC(C)(C)SCCNS(=O)(=O)c1ccc(Cl)cc1,16,7,-3,32,38,-7,nt,nt
N#C/C(=C/c1cccc([N+](=O)[O-])c1)C(=O)Nc1ccccc1O,17,42*,-2,32,73*,11,40*,57*
Fc1ccc(NC(=S)N2N=CCC2c2ccccc2)cc1 (stereo not given),9,4,-3,36,25,-2,nt,nt
CO/C(N)=C(\C#N)N=Cc1ccccc1Cl,6,47*,2,23,52*,11,11,64*
CC1CCN(CCCNC(=O)c2ccc(Cn3c(=S)[nH]c4ccc(Br)cc4c3=O)cc2)CC1,23,4,4,-1,0,nt,nt,nt
CCNC(=S)N=Nc1c(O)[nH]c2ccc(C(C)C)cc12,26,41*,-18,32,35,0,-20,nt
CCCNC(=O)C(Cc1ccc(Br)cc1)NC(=O)c1ccc(C#N)cc1 (stereo not given),5,-11,nt,7,-16,-9,nt,nt
Cc1ccc(S(=O)(=O)N2CCN(CC(=O)Nc3ccc4c(c3)CCC4)CC2)cc1C,13,27,-6,31,36,-53,nt,nt
CCCc1ccc(C(=O)O/N=C(\N)c2ccccn2)cc1,32,52*,15,34,51*,7,64*,57*
CC1CC(C)CN(C(=S)Nc2ccc(SC(F)F)cc2)C1 (stereo not given),26,52*,1,34,54*,-6,-2,52*
Fc1ccccc1NC(=S)Nn1cnnc1,11,5,2,-1,11,12,nt,nt
O=[N+]([O-])c1ccc2c(OCc3nnc(-c4ccccc4Br)o3)ncnc2c1,4,45*,-2,-21,32,-56,31*,nt
CCOC(=O)N1CCC(NCc2c(C(=O)N(C)Cc3ccccc3)nc3ccccn23)CC1,-11,-10,-14,13,16,21,nt,nt
SMILES,NLRP3 yeast inh,TIM10 inh,SKKanGAS inh,tim10-1 inh,tim23-1 inh,PfHsp90 set2,tim10 confirm,tim23-1 conf
N/C(=N\OC(=O)c1ccc(Cl)c(Cl)c1)c1cccc(CSc2ccccn2)c1,15,72*,-12,39,79*,-4,84*,49*
O=C(Nc1ccc(Cl)c(S(=O)(=O)Nc2ccccc2Cl)c1)c1cccs1,-9,45*,1,33,53*,-62,46*,69*
CCCCN=Cc1sc2ccc(OCC)cc2c1O,-15,43*,-7,31,58*,nt,27*,54*
O=C(NC1CCCC1)C(c1ccco1)N(C(=O)c1ccco1)c1ccccc1 (stereo not given),-1,8,-2,20,26,9,nt,nt
CCN1C(=O)/C(=C\c2ccncc2)SC1=S,-7,51*,-5,26,68*,36,39*,15
CCn1c(CSc2nc3ccccc3s2)nc2ccccc21,18,51*,6,37,54*,-23,44*,52*
CCOC(=O)N1CCN(C(=O)c2cccc(S(=O)(=O)Nc3ccc(Br)cc3)c2)CC1,16,4,-6,16,7,-34,nt,nt
OCCN1CCN(CC(O)COc2ccc(C34CC5CC(CC(C5)C3)C4)cc2)CC1 (stereo not given),15,3,19,0,-15,6,nt,nt
Cc1cccc(N2CC(C(=O)Nc3ccc(S(=O)(=O)Nc4nccs4)cc3)CC2=O)c1C (stereo not given),25,1,-2,-4,9,-2,nt,nt
O=[N+]([O-])c1cccc(-n2cc3ccc([N+](=O)[O-])cc3n2)c1,-12,22,nt,29,33,-6,nt,nt
CCCCN(Cc1ccccc1)S(=O)(=O)c1cc(Br)cc2c1N(C(C)=O)C(C)C2 (stereo not given),22,33,-1,23,56*,-29,nt,53*
C/C=C(\C)C(=O)O[C@H](c1cc2ccc(=O)oc2cc1OC)[C@@H](O)C(C)(C)O,1,4,nt,-10,-9,9,nt,nt
Fc1ccc(Nc2nc(NCc3ccco3)c3ccccc3n2)cc1,49,-20,11,-20,98*,19,nt,4
O=C(Nc1cccc(Cl)c1)N1CCCC1,34,47*,4,36,51*,-4,27,73*
CCC(O)(CC)C(=O)N/N=C/c1cc(Br)cc(Br)c1O,14,58*,89*,14,67*,-19,49*,73*
Cc1oc2ccc(O)cc2c1C(=O)c1ccc(F)cc1,9,3,12,20,24,nt,nt,nt
Cc1c2c(nc3ccccc13)CC(C)(C)CC2=O,11,-6,-3,6,24,6,nt,nt
CC(C)=CCC/C(C)=C/CNC(=O)C[C@H]1C[C@H](C(=O)N2CCOCC2)[C@@]2(C)c3[nH]c4cc(-c5ccco5)ccc4c3CCN2C1=O,nt,8,nt,34,47,-20,nt,nt
O=C(Cn1ccc2ccccc2c1=O)N1CCN(c2cccc(Cl)c2)CC1,20,54*,-2,-40,-14,-20,-38,nt
COc1cc(OC)cc(C(=O)NCc2nc(-c3ccccc3)no2)c1,23,91*,-3,-2,5,21,-23,nt
